The full ranking holds about 8,300 sequences; the median of “log2 fold change of degron read counts, EGFP-low vs EGFP+ sorted cells (limma voom), compound-induced degradation” is about -1.1, and the highest 2% start at about 3.2. What follows is part of a selection rich in the highest values, with near analogues and random picks from the rest.
B1: 46F_47Y_49E_50Q_52G_53A_54H_55F_67L_, Q9UKT9 (peptide)
chain: FYCEQCGAHFTQKGNLLRHIKL
B2: 46F_47S_49P_50I_52G_53A_54N_55F_67L_, Q9UKT9 (peptide)
chain: FSCPICGANFTQKGNLLRHIKL
B3: 46F_47M_49P_50I_52G_53A_54N_55F_67L_, Q9UKT9 (peptide)
chain: FMCPICGANFTQKGNLLRHIKL
B4: 46F_47Q_49P_50I_52G_53A_54N_55F_67L_, Q9UKT9 (peptide)
chain: FQCPICGANFTQKGNLLRHIKL
B5: 46F_47N_49P_50I_52G_53A_54N_55F_67L_, Q9UKT9 (peptide)
chain: FNCPICGANFTQKGNLLRHIKL
B6: 46F_47V_49P_50I_52G_53A_54N_55F_67L_, Q9UKT9 (peptide)
chain: FVCPICGANFTQKGNLLRHIKL
B7: 46F_47D_49P_50I_52G_53A_54N_55F_67L_, Q9UKT9 (peptide)
chain: FDCPICGANFTQKGNLLRHIKL
B8: 46F_47R_49P_50I_52G_53A_54N_55F_67L_, Q9UKT9 (peptide)
chain: FRCPICGANFTQKGNLLRHIKL
B9: 46F_47F_49P_50I_52G_53A_54N_55F_67L_, Q9UKT9 (peptide)
chain: FFCPICGANFTQKGNLLRHIKL
B10: 46F_47E_49P_50I_52G_53A_54N_55F_67L_, Q9UKT9 (peptide)
chain: FECPICGANFTQKGNLLRHIKL
B11: 46F_47L_49P_50I_52G_53A_54N_55F_67L_, Q9UKT9 (peptide)
chain: FLCPICGANFTQKGNLLRHIKL
B12: 46F_47T_49P_50I_52G_53A_54N_55F_67L_, Q9UKT9 (peptide)
chain: FTCPICGANFTQKGNLLRHIKL
B13: 46F_47Y_49P_50I_52G_53A_54N_55F_67L_, Q9UKT9 (peptide)
chain: FYCPICGANFTQKGNLLRHIKL

Target: T1, CRBN, Q96SW2
T1 chain: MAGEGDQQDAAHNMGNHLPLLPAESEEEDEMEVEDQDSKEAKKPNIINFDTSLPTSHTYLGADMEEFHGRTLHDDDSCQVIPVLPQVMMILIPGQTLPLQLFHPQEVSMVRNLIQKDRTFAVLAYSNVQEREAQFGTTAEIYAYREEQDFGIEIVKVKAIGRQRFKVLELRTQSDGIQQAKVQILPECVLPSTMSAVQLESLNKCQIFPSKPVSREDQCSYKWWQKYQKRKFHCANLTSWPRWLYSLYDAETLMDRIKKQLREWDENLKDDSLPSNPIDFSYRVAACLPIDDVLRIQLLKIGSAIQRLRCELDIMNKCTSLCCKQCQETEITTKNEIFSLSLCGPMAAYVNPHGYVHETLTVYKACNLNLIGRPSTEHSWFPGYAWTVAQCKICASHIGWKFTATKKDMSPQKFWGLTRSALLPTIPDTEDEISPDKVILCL
Experiment: log2 fold change of degron read counts, EGFP-low vs EGFP+ sorted cells (limma voom), compound-induced degradation; higher = more compound-induced degradation of the degron-EGFP fusion; degrons are variants of IKZF1/3 zinc finger 2; compound dose not given here
Settings: Jurkat, 18 h

[1] = compound: compound 19 (5-tert-butyl-thalidomide)
[2] = compound: compound 22 (5-morpholino-thalidomide)
[3] = compound: compound 33 (diphenyl IMiD analogue)
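Note: pooled lentiviral library of zinc finger degron-EGFP fusions in mCherry-positive Jurkat cells, FACS-sorted after compound exposure, with degron abundance counted by next-generation sequencing.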

Sequence | log2 fold change of degron read counts [1] | log2 fold change of degron read counts [2] | log2 fold change of degron read counts [3] | log2 fold change of degron read counts (compound: thalidomide)
B1 | -0.125 | 0.783 | 0.184 | -1.6
B2 | 2.46 | 1.78 | 1.97 | 1.54
B3 | -0.073 | 1.2 | 2.87 | 1.98
B4 | 0.555 | 2.18 | 2.19 | 3.58
B5 | 2.14 | 0.903 | 0.95 | 0.651
B6 | 0.327 | 2.63 | 1.9 | 2.81
B7 | 2.63 | 0.285 | 2.3 | 2.15
B8 | -0.337 | -0.426 | 1.12 | 1.57
B9 | 2.81 | 3.66 | 1.86 | 1.33
B10 | 0.136 | -0.0311 | 2.92 | 3.27
B11 | 0.744 | 0.272 | 1.69 | 1.77
B12 | 0.0113 | 2.63 | 1.93 | 2.85
B13 | 3.19 | 3.46 | 2.38 | 1.52

From the supplement of paper PMC12645437, “Orthogonal IMiD-Degron Pairs Induce Selective Protein Degradation in Cells” (ACS Chemical Biology, 2025)
